# Experimental data published in PubChem BioAssay (NCATS).
# Results filed as inconclusive are left out. Where a call stands in place of a potency, no number is given. Values without a mark were called inactive. Calls of active or inactive are those of the source. Unless noted, the call rests on the fitted dose curve; in most records, active means well fitted curve in the direction sought with a large enough effect; inconclusive means small, poorly fitted or top-dose-only effect, or another doubt; inactive means no such curve, though single readings can be large; an effect the other way counts as inactive or inconclusive.
# How the values were obtained:
# [1] = target: Calcium and integrin-binding protein 1 (Homo sapiens) (UniProt Q99828); test: Primary qHTS for Identification of Calcium Integrin Binding Protein 1 (CIB1) Competitor (AID 1508620);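 further: GST tagged CIB1 binding a fluorescein labelled alphaIIb integrin peptide tracer; top concentration of the series differs between compounds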
# Sequence of Calcium and integrin-binding protein 1 (Homo sapiens) (Q99828 whole entry, looked up): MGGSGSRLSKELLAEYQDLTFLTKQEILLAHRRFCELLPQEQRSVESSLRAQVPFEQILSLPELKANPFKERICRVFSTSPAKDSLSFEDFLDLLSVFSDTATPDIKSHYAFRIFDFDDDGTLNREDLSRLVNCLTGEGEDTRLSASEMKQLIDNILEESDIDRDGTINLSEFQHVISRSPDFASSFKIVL
# Outline: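 Fluorescence polarization competition: CIB1-GST (1 uM final) preincubated with compound 15 min at room temperature, then FITC-labeled alphaIIb peptide (100 nM final) added for another 15 min. Polarization read at Ex 480/Em 540.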
# [2] = target: Cytochrome P450 2D6 (Homo sapiens) (UniProt P10635); test: Cytochrome P450 family 2 subfamily D member 6 (CYP2D6) small molecule antagonists: luciferase biochemical (cell-free) qHTS assay (AID 1645840; active means well fitted curve in the direction sought with a large enough effect in the repeat runs; an effect the other way counts as inactive or inconclusive; further: nearly all actives have a fitted effect of over 55% in size; further: potency means the concentration at half of the fitted maximal effect; on activity change, negative = inhibition: series mostly up to about 57 µM)
# Sequence of Cytochrome P450 2D6 (Homo sapiens) (P10635 whole entry, looked up): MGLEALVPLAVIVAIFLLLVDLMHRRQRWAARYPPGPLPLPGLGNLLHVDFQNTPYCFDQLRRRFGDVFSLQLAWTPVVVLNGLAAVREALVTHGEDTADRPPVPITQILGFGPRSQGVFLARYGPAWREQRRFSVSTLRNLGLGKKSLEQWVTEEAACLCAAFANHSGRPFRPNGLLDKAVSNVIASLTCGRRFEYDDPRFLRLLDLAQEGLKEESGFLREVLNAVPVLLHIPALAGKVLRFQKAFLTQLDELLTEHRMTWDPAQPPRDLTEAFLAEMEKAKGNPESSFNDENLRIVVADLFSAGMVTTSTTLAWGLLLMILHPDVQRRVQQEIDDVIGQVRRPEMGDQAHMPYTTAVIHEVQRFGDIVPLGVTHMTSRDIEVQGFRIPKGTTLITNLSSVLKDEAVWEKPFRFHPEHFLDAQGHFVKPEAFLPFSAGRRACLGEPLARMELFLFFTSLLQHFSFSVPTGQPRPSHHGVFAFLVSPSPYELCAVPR
# Outline: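 P450-Glo CYP2D6 system: proluciferin substrate converted by enzyme to luciferin, read by luminescence proportional to activity. Enzyme-substrate mix with compound 10 min at room temperature, then NADPH regeneration 1 h before detection reagent.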
# [3] = target: Cytochrome P450 3A4 (Homo sapiens) (UniProt P08684); test: Cytochrome P450 family 3 subfamily A member 4 (CYP3A4) small molecule antagonists: luciferase qHTS assay (AID 1645841; active means well fitted curve in the direction sought with a large enough effect in the repeat runs; an effect the other way counts as inactive or inconclusive; further: nearly all actives have a fitted effect of over 45% in size; further: potency means the concentration at half of the fitted maximal effect)
# Sequence of Cytochrome P450 3A4 (Homo sapiens) (P08684 whole entry, looked up): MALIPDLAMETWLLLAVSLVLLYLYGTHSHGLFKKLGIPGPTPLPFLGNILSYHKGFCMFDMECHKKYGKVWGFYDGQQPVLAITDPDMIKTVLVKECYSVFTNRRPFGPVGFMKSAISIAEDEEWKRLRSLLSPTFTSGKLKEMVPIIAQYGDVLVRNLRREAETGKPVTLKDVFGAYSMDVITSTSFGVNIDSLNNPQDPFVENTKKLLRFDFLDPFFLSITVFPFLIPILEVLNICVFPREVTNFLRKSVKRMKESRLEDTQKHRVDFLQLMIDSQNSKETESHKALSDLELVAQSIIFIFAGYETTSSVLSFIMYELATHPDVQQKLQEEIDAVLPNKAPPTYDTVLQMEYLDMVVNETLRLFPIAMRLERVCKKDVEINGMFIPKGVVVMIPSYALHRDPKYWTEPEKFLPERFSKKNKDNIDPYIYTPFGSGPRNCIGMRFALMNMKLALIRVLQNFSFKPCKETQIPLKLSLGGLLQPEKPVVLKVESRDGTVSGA
# Outline: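 P450-Glo CYP3A4 enzyme with proluciferin substrate was preincubated with DMSO-dissolved compounds for 10 min at room temperature. NADPH regeneration solution started a 1 h reaction. Detection reagent stopped it, and luminescence was read after 20 min.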
# [4] = target: Cytochrome P450 2C9 (Homo sapiens) (UniProt P11712); test: Cytochrome P450 family 2 subfamily C member 9 (CYP2C9) small molecule antagonists: luciferase biochemical (cell-free) qHTS assay (AID 1645842; active means well fitted curve in the direction sought with a large enough effect in the repeat runs; an effect the other way counts as inactive or inconclusive; further: nearly all actives have a fitted effect of over 55% in size; further: potency means the concentration at half of the fitted maximal effect; on activity change, negative = inhibition: series mostly up to about 57 µM)
# Sequence of Cytochrome P450 2C9 (Homo sapiens) (P11712 whole entry, looked up): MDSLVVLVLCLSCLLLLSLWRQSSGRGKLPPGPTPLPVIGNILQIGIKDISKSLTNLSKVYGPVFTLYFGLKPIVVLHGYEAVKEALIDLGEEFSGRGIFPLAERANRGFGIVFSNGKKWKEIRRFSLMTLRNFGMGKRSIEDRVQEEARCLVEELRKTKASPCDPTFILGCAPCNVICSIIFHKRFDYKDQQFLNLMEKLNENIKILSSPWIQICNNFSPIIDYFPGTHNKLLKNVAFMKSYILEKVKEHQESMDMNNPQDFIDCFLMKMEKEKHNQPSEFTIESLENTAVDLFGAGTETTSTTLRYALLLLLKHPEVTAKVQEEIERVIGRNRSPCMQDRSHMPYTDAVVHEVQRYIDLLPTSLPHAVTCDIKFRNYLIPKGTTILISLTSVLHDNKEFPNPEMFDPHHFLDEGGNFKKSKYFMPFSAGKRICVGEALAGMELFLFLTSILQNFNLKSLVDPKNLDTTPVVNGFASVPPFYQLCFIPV
# Outline: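 P450-Glo CYP2C9 system: proluciferin substrate with enzyme in mix containing 0.4% BSA, 10 min at room temperature, then NADPH regeneration solution added and incubated 1 h at 37C. Detection reagent stopped reaction; luminescence read after 20 min as RLU.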
# [5] = Primary qHTS for inhibitors of nuclear receptor binding SET domain protein 2 (NSD2) in an isogenic RCH-ACV NSD2 p.E1099K mutant (9B) (AID 1645876); further: nearly all actives have a fitted effect of over 70% in size; further: potency means the concentration at half of the fitted maximal effect
# [6] = Primary qHTS for inhibitors of nuclear receptor binding SET domain protein 2 (NSD2) in an RCH-ACV wild type WT cells (2C) (AID 1645877); further: nearly all actives have a fitted effect of over 70% in size; further: potency means the concentration at half of the fitted maximal effect
# [7] = Primary qHTS for small molecule stabilizers of the endoplasmic reticulum resident proteome: Secreted ER Calcium Modulated Protein (SERCaMP) assay (AID 1508630)
# Outline: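 The SH-SY5Y reporter protocol was run at 3 concentrations up to 38.3 uM (primary) or 11 concentrations (follow-up): 16 h compound, 100 nM thapsigargin for 4 h, then extracellular luciferase luminescence.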
structure (smiles),measurement,setting,value
COC(C(=O)N1Cc2[nH]nc(NC(=O)c3ccc(N4CCN(C)CC4)cc3)c2C1)c1ccccc1 (configuration not stated),Potency,[1],inactive
same,Potency,[2],inactive
same,Potency,[3],inactive
same,Potency,[4],inactive
same,Potency,[5],0.0515 µM (active)
same,Potency,[6],0.0459 µM (active)
CS(=O)(=O)NCC1CCC(Nc2nc3c(s2)CCSc2ccccc2-3)CC1 (configuration not stated),Potency,[1],inactive
same,Potency,[2],10.7 µM (active)
COC(=O)[C@@]1(c2ccc(C)cc2)C[C@H]1CN1CCC(O)(c2ccccc2)CC1,Potency,[1],inactive
same,Potency,[2],2.68 µM (active)
C/C1=C\C[C@]2(C)C(=O)C(O)=C([C@H](C)CO)[C@H]2C/C=C(\C)[C@@H](O)CC/C(C)=C/CC1,Potency,[1],inactive
Cc1cccc(-c2[nH]c(Cc3cccc(C(N)=O)c3)nc2-c2ccc3nccnc3c2)n1,Potency,[1],inactive
same,Potency,[2],13.5 µM (active)
CC(=O)NC[C@H]1CN(c2ccc(N3CCN(C(=O)CO)CC3)c(F)c2)C(=O)O1,Potency,[1],inactive
same,Potency,[2],inactive
same,Potency,[4],inactive
Cc1ccc(-c2c(C(=O)CF)n(CCCO)c3ncnc(N)c23)cc1,Potency,[1],inactive
same,Potency,[2],inactive
same,Potency,[4],21.3 µM (active)
O=S(=O)(Nc1ccccn1)c1ccc(N=Cc2c(O)[nH]c3ccc4ncsc4c23)cc1,Potency,[1],inactive
COc1c(/C=C/C(C)(C)O)ccc2c1C(=O)OCc1cc(C)cc(O)c1O2,Potency,[1],inactive
COc1ccc(-c2nc(-c3ccc(-c4cccc(Cl)c4)o3)[nH]c2-c2ccc(OC)cc2)cc1,Potency,[1],inactive
same,Potency,[2],inactive
Fc1ccc2nc(CCC#Cc3ccccn3)cn2c1,Potency,[1],inactive
COc1ccc(C2COc3cc(O)ccc3C2)c(O)c1 (configuration not stated),Potency,[1],inactive
O=[N+]([O-])c1cn2c(n1)OCC(OCc1ccc(OC(F)(F)F)cc1)C2 (configuration not stated),Potency,[1],inactive
same,Potency,[2],inactive
CC(C)=CCCC1(C)C=Cc2c(c(C)cc3c2[nH]c2ccccc23)O1 (configuration not stated),Potency,[1],inactive
same,outcome,[7],inactive
CCC(CC)C(=O)Nc1sc2c(c1C#N)CCC(C(C)(C)CC)C2 (configuration not stated),Potency,[1],inactive
same,Potency,[2],inactive
same,Potency,[3],9.52 µM (active)
same,Potency,[5],inactive
same,Potency,[6],inactive
COC(=O)[C@H](O)[C@H]1C(C)(C)[C@H](OC(=O)C(C)C)[C@@]2(O)C(=O)[C@]1(C)C1CC[C@]3(C)C(CC(=O)O[C@H]3c3ccoc3)[C@]13O[C@@H]32 (some centres not stated),Potency,[1],inactive
COc1cc2ncnc(Nc3ccc(O)cc3)c2cc1OC,Potency,[1],inactive
same,Potency,[2],inactive
C=CC(C)(O)CC/C=C(\C)C(=O)OC1C(O)C(CO)OC(OC(=O)C23CCC(C)(C)CC2C2=CCC4C5(C)CCC(OC6OC(COC7OCC(OC(C)=O)C(O)C7OC7OC(COC(C)=O)C(O)C(O)C7O)C(O)C(O)C6O)C(C)(C)C5CCC4(C)C2(C)C(O)C3O)C1OC1OCC(OC2OCC(O)C(OC3OCC(O)C(O)C3O)C2O)C(O)C1O (configuration not stated),"activity change, negative = inhibition",[1],3.39% [at 12.4 µM]
CNC(C)C(=O)NC(C(=O)N1CCCC1c1nc(C(=O)c2ccc(F)cc2)cs1)C1CCCCC1 (configuration not stated),Potency,[1],inactive
Cc1cc(Nc2ncc3cc(-c4c(Cl)cccc4Cl)c(=O)n(C)c3n2)ccc1F,Potency,[1],inactive
same,Potency,[2],inactive
same,Potency,[3],inactive
same,Potency,[4],6.74 µM (active)
same,Potency,[5],0.728 µM (active)
same,Potency,[6],0.817 µM (active)
C[C@H]1Oc2cc(cnc2N)-c2c(nn(C)c2C#N)CN(C)C(=O)c2ccc(F)cc21,Potency,[1],inactive
same,Potency,[2],inactive
CC1CCCCN1S(=O)(=O)c1ccc(N2CCCC2=O)cc1 (configuration not stated),Potency,[1],inactive
same,Potency,[2],inactive
same,Potency,[3],inactive
same,Potency,[5],inactive
same,Potency,[6],inactive
Cc1noc(-c2ccc(-c3ccc(CC(=O)O)cc3)cc2)c1NC(=O)O[C@H](C)c1ccccc1,Potency,[1],inactive
same,Potency,[2],inactive
same,Potency,[4],13.5 µM (active)
CS(=O)(=O)c1ccc([C@H](CC2CCCC2)C(=O)Nc2nccs2)cc1,Potency,[1],inactive
same,Potency,[2],10.7 µM (active)
same,Potency,[4],6.01 µM (active)
Cc1nc(C)c(-c2ccc(C3CCC(CC(=O)O)CC3)cc2)nc1C(N)=O (configuration not stated),Potency,[1],inactive
same,Potency,[2],inactive
same,Potency,[4],inactive
same,Potency,[5],inactive
same,Potency,[6],inactive
N#CC(c1ccnc(OCc2ccc(CN3CCOCC3)cc2)n1)c1nc2ccccc2s1 (configuration not stated),Potency,[1],inactive
same,Potency,[2],inactive
same,Potency,[4],10.7 µM (active)
same,Potency,[5],inactive
NCc1ccc(Nc2ncc(F)c(Nc3ccccc3)n2)cc1,Potency,[1],inactive
same,Potency,[2],15.1 µM (active)
same,Potency,[4],6.74 µM (active)
same,Potency,[5],3.25 µM (active)
same,Potency,[6],4.09 µM (active)
